aSyn 5UTR act: Activators via SNCA 5'UTR binding, MLPCN; alpha-synuclein 5'UTR reporter, activators screen; activity score, % (tested at 7.5 µM), hits read low; hit rate 7.1% among 300,000; AID 1814; in the data active means activity score below about -60%
Of the large screens only hits and unclear results are named; the others gave an inactive call. A selection follows.

Cc1nc(-c2ccc(NC(=O)CC(C)C)cc2)cs1	aSyn 5UTR act -143.3
COc1ccc(-n2c(C)cc(/C=C3\SC(=O)NC3=O)c2C)cc1	aSyn 5UTR act -145.9
CCOC(=O)c1cnc(Nc2ccccc2)nc1C(F)(F)F	aSyn 5UTR act -89
CCCCn1nnc(NC(=O)c2cc3ccccc3o2)n1	aSyn 5UTR act -136.8
N#Cc1ccc(C(=O)NC2CCCCCCC2)cc1	aSyn 5UTR act -131.9
O=C(Nc1nc2c(s1)CN(Cc1ccccc1)CC2)C1CCCC1	aSyn 5UTR act -81.8
CC(=O)c1ccc(OCc2cc(C(=O)N(C)C3CCOC3)no2)cc1 (configuration not stated)	aSyn 5UTR act -130
O=[N+]([O-])c1ccc(/C=N/n2cnc3ccccc32)s1	none
CCOC(=O)N1CCN(S(=O)(=O)c2ccc(C(=O)NNc3nc4cc(C)cc(C)c4s3)cc2)CC1	none
c1cncc(-c2csc(NCc3ccco3)n2)c1	aSyn 5UTR act -92.3
COc1ccc(-c2nnc(-c3ccc(Br)o3)o2)cc1OC	aSyn 5UTR act -90
Cc1cccc(/C(N)=N/OC(=O)c2ccoc2C)c1	aSyn 5UTR act -116
CC(C)(C)c1ccc(NC(=O)COC(=O)C2=COCCO2)cc1	aSyn 5UTR act -89.5
O=C(NCc1ccco1)c1nc2ccccc2s1	aSyn 5UTR act -107
CCN1C=CC(=C2C(=O)c3ccccc3C2=O)C=C1	none
O=C(Nc1ccc(F)cc1F)c1noc2c1CCC2	aSyn 5UTR act -169
COc1ccccc1C(=O)N/C(N)=N/c1nc2ccccc2o1	aSyn 5UTR act -70.4
Fc1ccccc1OCCSc1ncnc2nc[nH]c12	aSyn 5UTR act -100
COc1ccc(-c2cnnc(N/N=C/c3ccc(O)cc3)n2)cc1	aSyn 5UTR act -76.8
COc1ccc(OC)c(Cc2nnc(CCC(=O)N3CCCCC3c3nccs3)o2)c1 (configuration not stated)	aSyn 5UTR act -116
N/C(=N\OC(=O)c1ccco1)c1ccccn1	aSyn 5UTR act -119
Nc1cccc(-c2nc3ccccc3[nH]2)c1	aSyn 5UTR act -170
O=C(Cc1ccccc1)c1ccc2c(c1)OCCO2	aSyn 5UTR act -107
Cc1cccc(-c2noc(C3CCCCC3)n2)c1	aSyn 5UTR act -150.0
CC(C)Cc1nnc(NC(=O)c2ccc([N+](=O)[O-])cc2)s1	aSyn 5UTR act -95
CCC1=Nc2cc(C(=O)NCCCOC)ccc2Sc2ccccc21	none
O=C1N/C(=N\N=C\c2cccnc2)SC1Cc1ccc(SC(F)F)cc1 (configuration not stated)	none
N#C/C(=C/c1ccc(N2CCCCCC2)o1)c1ccc(Cl)cc1	aSyn 5UTR act -299
Cc1ccc(-c2noc(-c3ccoc3C)n2)cc1	aSyn 5UTR act -186
CSc1ccccc1OCc1cc(C(=O)N2CCCC2c2nonc2C)no1 (configuration not stated)	aSyn 5UTR act -144
O=C(Nc1ccc(-c2nc3cccnc3s2)cc1)c1ccc(Br)o1	aSyn 5UTR act -159
CSc1nc(N(C)NC(=O)c2ccc(F)cc2)c2ccccc2n1	none
Clc1ccc(-c2nc3cc(CN4CCCCC4)ccc3o2)cc1	aSyn 5UTR act -206.0
COc1ccc2c(c1)CCc1c(C(=O)NCc3ccco3)noc1-2	aSyn 5UTR act -120
CSc1ncccc1C(=O)OCc1ccccc1	aSyn 5UTR act -66
O=c1c2c3c(sc2nc2n1CCCC2)CCCCC3	aSyn 5UTR act -105.4
CCCOC1CCCN(C(=O)c2cc(COc3c(F)cccc3F)on2)C1 (configuration not stated)	aSyn 5UTR act -136
O=C(Nc1nc2c(Cl)cccc2s1)c1ccc(Br)o1	aSyn 5UTR act -130.5
Cc1ccc(-c2cc(C(=O)NCc3cnn(C)c3C)c3cc(Br)ccc3n2)cc1	aSyn 5UTR act -64
O=C(O)c1ccc(NC(=S)NC2CCCCC2)cc1	aSyn 5UTR act -65
Cc1ccc(N=C2c3ccccc3C(=O)C2[N+](=O)[O-])cc1C (configuration not stated)	aSyn 5UTR act -110
Cc1cc(C(=O)COC(=O)c2cccn2C)c(C)n1Cc1ccco1	none
CC(C)(C)n1ncc2c(=O)n(CC(=O)NCc3ccc(F)cc3)cnc21	aSyn 5UTR act -90.0
CCOc1ccc(-n2nc3ccc(NC(=O)CC)cc3n2)cc1	aSyn 5UTR act -119.9
COc1ccc(/C(C)=N/Nc2ccc(C(=O)O)cc2)cc1OC	aSyn 5UTR act -137.3
O=C(Nc1ccccc1)Nc1ccc(Oc2cccnc2)nc1	aSyn 5UTR act -105
Cc1ccc(-c2nc(NCc3cccnc3)c3ccccc3n2)cc1	aSyn 5UTR act -78
CN(C(=O)c1cccnc1)c1nc(-c2ccccc2)cs1	aSyn 5UTR act -128
COc1ccc(-c2csc(/C(C#N)=C/Nc3cc4oc5ccccc5c4cc3OC)n2)cc1	none
C=CCNC(=O)c1ccc2nc(Cc3ccc(OC)cc3)oc2c1	aSyn 5UTR act -139
Cc1ccc(NC(=O)Nc2ccc3c(c2)CCC3)cc1	aSyn 5UTR act -124
C=CCc1c(C)nc(SC)nc1Nc1ccc(C(C)=O)cc1	aSyn 5UTR act -76
CC(=O)c1cccc(NC(=O)c2cc(=O)c3ccccc3o2)c1	aSyn 5UTR act -62.3
O=[N+]([O-])c1cccc(/C=C/c2ccc3cccc(O)c3n2)c1	aSyn 5UTR act -82.3
CCN1CCN(c2cc(C)c3cc(NC(=O)c4ccc(Br)o4)ccc3n2)CC1	aSyn 5UTR act -84.5
Cc1ccc(-c2noc(/C=C/c3ccccc3)n2)cc1	aSyn 5UTR act -201.9
CCc1ccc(NC(=S)Nc2ccc3cn[nH]c3c2)cc1	aSyn 5UTR act -196
CCOc1ccc2nc(NC(=O)C34CC5CC(CC(NC(C)=O)(C5)C3)C4)sc2c1	aSyn 5UTR act -131.9
Cc1cc(OCc2cn3cccnc3n2)ccc1Cl	aSyn 5UTR act -127
CC1CN(C(=O)/C=C/c2ccc([N+](=O)[O-])s2)CC(C)O1 (configuration not stated)	aSyn 5UTR act -82.2
Nc1nc(CSc2ccccc2)nc(N2CCCCC2)n1	aSyn 5UTR act -128.5
COc1ccc(N=C2O/C(=C/c3sc(=S)n(CC4CCCO4)c3O)N=C2C#N)cc1 (configuration not stated)	aSyn 5UTR act -101.4
Cc1ccc(NC(=O)c2cc(C)on2)cc1	aSyn 5UTR act -96.2
Cc1cc(Nc2ccc(Cl)cc2)nc(N)n1	aSyn 5UTR act -110.7
O=C(/C=C/c1ccccc1Cl)c1ccc(O)cc1	aSyn 5UTR act -360
Cc1nc(NCc2ccccc2)sc1C(=O)Nc1ccccc1	aSyn 5UTR act -148
CCOC(=O)/C=c1\s/c(=C\c2c(OC)ccc3ccccc23)c(=O)n1CC(=O)NCC1CCCO1 (configuration not stated)	none
CCOc1ccc(OCc2cccc(C(=O)Nc3ccc(CN4CCCCC4)cc3)c2)cc1	none
N#C/C(=C\c1ccc(N2CCOCC2)o1)c1ccccc1	aSyn 5UTR act -223
CC1CCCCN1S(=O)(=O)c1ccc(C(=O)N(CCCN(C)C)c2nc3ccc(Br)cc3s2)cc1 (configuration not stated)	none
Oc1c(C=NCc2ccccc2)sc2ccccc12	aSyn 5UTR act -103
Cc1ccc(-c2nc(-c3cccnc3)no2)cc1	aSyn 5UTR act -78
CCCCc1nnc(NC(=O)C2CCCO2)s1 (configuration not stated)	aSyn 5UTR act -85.5
